Experiments:
[1] = target: Serine/threonine-protein kinase PAK 6 (Homo sapiens) (UniProt Q9NQU5); settings: at 1 µM;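 also: values are mean percent inhibition of PAK6 kinase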
[2] = tested on: Tyrosine-protein kinase ABL1 (Homo sapiens), P00519 [E255K]; settings: at 0.1 µM
[3] = tested on: Tyrosine-protein kinase ABL1 (Homo sapiens), P00519 [E255K]; settings: at 1 µM
[4] = tested on: Tyrosine-protein kinase ABL1 (Homo sapiens), P00519 [H396P]; settings: at 0.1 µM
[5] = tested on: Tyrosine-protein kinase ABL1 (Homo sapiens), P00519 [H396P]; settings: at 1 µM
[6] = tested on: Tyrosine-protein kinase ABL1 (Homo sapiens), P00519 [M351T]; settings: at 0.1 µM
[7] = tested on: Tyrosine-protein kinase ABL1 (Homo sapiens), P00519 [M351T]; settings: at 1 µM
[8] = tested on: Tyrosine-protein kinase ABL1 (Homo sapiens), P00519 [Q252H]; settings: at 0.1 µM
[9] = tested on: Tyrosine-protein kinase ABL1 (Homo sapiens), P00519 [Q252H]; settings: at 1 µM
[10] = tested on: Tyrosine-protein kinase ABL1 (Homo sapiens), P00519 [T315I]; settings: at 0.1 µM
[11] = tested on: Tyrosine-protein kinase ABL1 (Homo sapiens), P00519 [T315I]; settings: at 1 µM
[12] = tested on: Tyrosine-protein kinase ABL1 (Homo sapiens), P00519 [Y253F]; settings: at 0.1 µM
[13] = tested on: Tyrosine-protein kinase ABL1 (Homo sapiens), P00519 [Y253F]; settings: at 1 µM
[14] = target: Tyrosine-protein kinase ABL1 (Homo sapiens) (UniProt P00519); settings: at 0.1 µM
[15] = target: Tyrosine-protein kinase ABL1 (Homo sapiens) (UniProt P00519); settings: at 1 µM
[16] = target: ALK tyrosine kinase receptor (Homo sapiens) (UniProt Q9UM73); settings: at 0.1 µM
[17] = target: ALK tyrosine kinase receptor (Homo sapiens) (UniProt Q9UM73); settings: at 1 µM
[18] = target: Tyrosine-protein kinase ABL2 (Homo sapiens) (UniProt P42684); settings: at 0.1 µM
[19] = target: Tyrosine-protein kinase ABL2 (Homo sapiens) (UniProt P42684); settings: at 1 µM
[20] = target: Tyrosine-protein kinase receptor UFO (Homo sapiens) (UniProt P30530); settings: at 0.1 µM;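 also: values are mean percent inhibition of AXL from the GSK PKIS screen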
Chain of Tyrosine-protein kinase receptor UFO (Homo sapiens) (P30530 whole entry): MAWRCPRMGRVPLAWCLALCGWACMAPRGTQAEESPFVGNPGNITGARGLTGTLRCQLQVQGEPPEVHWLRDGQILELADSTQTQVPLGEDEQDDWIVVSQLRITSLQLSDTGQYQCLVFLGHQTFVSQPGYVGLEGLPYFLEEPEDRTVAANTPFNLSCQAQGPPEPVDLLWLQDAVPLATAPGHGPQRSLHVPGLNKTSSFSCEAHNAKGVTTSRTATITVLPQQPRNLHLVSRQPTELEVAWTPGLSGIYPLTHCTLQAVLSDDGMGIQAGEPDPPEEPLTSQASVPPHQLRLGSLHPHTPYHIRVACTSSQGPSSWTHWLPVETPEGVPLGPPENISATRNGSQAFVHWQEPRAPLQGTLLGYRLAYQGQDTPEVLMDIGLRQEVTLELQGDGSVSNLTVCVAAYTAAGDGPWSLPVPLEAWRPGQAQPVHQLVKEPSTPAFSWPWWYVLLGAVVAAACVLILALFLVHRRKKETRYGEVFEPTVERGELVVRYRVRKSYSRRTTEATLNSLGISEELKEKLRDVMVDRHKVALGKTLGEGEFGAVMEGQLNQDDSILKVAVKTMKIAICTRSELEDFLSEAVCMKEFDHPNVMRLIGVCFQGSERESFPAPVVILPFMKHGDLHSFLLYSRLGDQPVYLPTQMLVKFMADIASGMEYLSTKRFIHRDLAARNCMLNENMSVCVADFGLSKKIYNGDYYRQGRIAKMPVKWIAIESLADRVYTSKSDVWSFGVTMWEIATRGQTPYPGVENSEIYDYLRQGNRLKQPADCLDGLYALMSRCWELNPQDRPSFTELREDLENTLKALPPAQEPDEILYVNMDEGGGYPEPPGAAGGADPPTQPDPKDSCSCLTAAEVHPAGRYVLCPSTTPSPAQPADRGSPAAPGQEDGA

Chain of ALK tyrosine kinase receptor (Homo sapiens) (Q9UM73 19-1620 limits assumed): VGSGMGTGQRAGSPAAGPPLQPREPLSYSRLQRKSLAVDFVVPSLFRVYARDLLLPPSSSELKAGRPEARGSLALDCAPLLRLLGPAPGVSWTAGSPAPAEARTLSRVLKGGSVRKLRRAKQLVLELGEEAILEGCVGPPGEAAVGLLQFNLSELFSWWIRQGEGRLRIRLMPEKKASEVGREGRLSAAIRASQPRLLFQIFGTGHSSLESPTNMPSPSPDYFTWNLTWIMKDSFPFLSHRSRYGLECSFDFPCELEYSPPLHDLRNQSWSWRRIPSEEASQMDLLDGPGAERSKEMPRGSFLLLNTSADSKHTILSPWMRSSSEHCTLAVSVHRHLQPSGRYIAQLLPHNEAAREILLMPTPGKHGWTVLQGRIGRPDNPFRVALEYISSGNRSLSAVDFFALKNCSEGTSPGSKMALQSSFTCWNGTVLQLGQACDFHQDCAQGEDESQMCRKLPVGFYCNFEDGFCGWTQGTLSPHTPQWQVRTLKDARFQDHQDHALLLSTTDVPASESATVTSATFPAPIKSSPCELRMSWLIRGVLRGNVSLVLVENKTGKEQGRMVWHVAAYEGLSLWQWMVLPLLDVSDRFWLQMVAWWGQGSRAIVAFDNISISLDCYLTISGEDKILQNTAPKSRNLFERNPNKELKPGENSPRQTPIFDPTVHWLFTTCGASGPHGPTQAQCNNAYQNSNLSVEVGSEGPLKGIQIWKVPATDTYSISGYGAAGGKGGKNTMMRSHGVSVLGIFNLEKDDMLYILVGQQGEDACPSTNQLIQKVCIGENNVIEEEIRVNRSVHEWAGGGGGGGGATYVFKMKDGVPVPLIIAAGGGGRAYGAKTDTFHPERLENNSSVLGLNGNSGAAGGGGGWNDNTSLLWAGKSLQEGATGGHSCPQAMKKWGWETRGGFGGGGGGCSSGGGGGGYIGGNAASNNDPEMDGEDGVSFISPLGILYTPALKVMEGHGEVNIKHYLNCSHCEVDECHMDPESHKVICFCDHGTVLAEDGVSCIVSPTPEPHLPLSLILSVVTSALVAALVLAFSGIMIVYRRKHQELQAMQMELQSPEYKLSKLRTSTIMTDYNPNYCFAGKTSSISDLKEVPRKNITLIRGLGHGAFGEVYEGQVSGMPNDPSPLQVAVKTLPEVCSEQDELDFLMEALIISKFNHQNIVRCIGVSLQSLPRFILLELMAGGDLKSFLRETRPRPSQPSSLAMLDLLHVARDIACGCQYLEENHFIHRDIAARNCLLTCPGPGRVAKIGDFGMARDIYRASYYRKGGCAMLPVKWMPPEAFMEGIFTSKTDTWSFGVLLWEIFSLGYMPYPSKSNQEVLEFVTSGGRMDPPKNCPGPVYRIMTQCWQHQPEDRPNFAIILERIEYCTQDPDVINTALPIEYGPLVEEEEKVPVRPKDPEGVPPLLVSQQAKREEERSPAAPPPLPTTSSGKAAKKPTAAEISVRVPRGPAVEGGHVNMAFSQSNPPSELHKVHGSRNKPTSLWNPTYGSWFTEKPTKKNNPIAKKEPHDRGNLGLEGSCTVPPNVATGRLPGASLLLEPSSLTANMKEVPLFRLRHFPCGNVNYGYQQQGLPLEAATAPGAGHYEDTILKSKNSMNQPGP
Chain of Serine/threonine-protein kinase PAK 6 (Homo sapiens) (Q9NQU5 whole entry, looked up): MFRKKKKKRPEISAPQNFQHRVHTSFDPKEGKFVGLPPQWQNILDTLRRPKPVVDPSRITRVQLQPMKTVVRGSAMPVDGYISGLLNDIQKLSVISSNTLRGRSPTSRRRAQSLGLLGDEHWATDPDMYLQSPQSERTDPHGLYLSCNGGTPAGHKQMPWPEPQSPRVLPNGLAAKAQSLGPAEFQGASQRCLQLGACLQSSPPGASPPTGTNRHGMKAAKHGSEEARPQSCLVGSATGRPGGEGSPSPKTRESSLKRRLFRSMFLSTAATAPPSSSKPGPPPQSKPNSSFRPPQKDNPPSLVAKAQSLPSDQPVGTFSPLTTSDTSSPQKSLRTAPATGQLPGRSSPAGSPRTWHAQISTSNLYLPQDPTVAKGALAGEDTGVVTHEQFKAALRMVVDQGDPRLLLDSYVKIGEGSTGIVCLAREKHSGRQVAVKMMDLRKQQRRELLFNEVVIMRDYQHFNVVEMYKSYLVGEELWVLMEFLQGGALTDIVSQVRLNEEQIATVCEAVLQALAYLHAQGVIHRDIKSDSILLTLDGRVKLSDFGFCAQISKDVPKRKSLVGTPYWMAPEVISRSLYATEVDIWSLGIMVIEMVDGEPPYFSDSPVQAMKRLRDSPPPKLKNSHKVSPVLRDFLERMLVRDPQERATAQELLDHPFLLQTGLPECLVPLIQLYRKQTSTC
Chain of Tyrosine-protein kinase ABL2 (Homo sapiens) (P42684 whole entry): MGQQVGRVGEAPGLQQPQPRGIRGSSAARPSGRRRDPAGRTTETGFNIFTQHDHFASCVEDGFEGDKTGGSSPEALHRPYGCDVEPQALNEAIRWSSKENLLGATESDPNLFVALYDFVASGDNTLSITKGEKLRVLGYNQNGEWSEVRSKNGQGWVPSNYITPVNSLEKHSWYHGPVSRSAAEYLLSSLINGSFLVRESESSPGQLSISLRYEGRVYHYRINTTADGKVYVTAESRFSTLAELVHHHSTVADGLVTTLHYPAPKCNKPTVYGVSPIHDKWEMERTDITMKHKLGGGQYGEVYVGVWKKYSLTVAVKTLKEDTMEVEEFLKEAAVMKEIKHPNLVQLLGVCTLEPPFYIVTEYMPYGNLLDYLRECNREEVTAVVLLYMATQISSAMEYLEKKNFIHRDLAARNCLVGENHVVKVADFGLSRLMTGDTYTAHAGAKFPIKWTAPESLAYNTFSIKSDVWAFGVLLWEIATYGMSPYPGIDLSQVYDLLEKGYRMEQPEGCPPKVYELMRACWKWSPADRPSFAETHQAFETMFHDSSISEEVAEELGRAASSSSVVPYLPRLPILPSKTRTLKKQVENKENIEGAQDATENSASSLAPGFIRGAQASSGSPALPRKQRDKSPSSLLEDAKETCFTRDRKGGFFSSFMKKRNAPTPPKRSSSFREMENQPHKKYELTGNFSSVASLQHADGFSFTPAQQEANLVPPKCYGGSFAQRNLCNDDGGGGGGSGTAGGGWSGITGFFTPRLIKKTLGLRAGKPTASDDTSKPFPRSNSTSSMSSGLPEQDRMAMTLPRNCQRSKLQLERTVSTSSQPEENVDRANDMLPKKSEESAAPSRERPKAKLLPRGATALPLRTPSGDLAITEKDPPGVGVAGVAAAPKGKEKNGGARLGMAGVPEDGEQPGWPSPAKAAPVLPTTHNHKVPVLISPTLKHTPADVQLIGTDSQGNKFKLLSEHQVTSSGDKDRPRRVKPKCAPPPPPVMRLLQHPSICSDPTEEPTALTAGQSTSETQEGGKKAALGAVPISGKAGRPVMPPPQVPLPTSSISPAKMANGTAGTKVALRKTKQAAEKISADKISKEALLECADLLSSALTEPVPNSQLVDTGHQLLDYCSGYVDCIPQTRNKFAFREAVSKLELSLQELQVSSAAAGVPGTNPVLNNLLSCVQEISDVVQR

| SMILES | inhibition [1] [%] | inhibition [2] [%] | inhibition [3] [%] | inhibition [4] [%] | inhibition [5] [%] | inhibition [6] [%] | inhibition [7] [%] | inhibition [8] [%] | inhibition [9] [%] | inhibition [10] [%] | inhibition [11] [%] | inhibition [12] [%] | inhibition [13] [%] | inhibition [14] [%] | inhibition [15] [%] | inhibition [16] [%] | inhibition [17] [%] | inhibition [18] [%] | inhibition [19] [%] | inhibition [20] [%] |
| --- | --- | --- | --- | --- | --- | --- | --- | --- | --- | --- | --- | --- | --- | --- | --- | --- | --- | --- | --- | --- |
| COc1ccc(-c2coc3ncnc(N)c23)cc1 | -1.23 | 3.51 | 9.75 | 5.34 | 11.3 | 3.43 | 8.4 | 5.31 | 9.48 | 1.41 | 2.72 | 4.98 | 10.8 | 3.7 | 12 | 4.4 | 3.97 | 3.42 | 8.31 | -5.99 |
| Nc1ncnc2occ(-c3ccc(NC(=O)Nc4cc(C(F)(F)F)cc(C(F)(F)F)c4)cc3)c12 | 7.94 | 3.79 | 25.5 | 18.5 | 68.1 | 48.5 | 80.9 | 45 | 75.5 | 42.5 | 83.3 | 9.88 | 42.3 | 3.94 | 43.5 | 2.49 | 10.8 | 6.22 | 48.9 | -0.91 |
| O=C1NC(=O)C(c2ccccc2Cl)=C1Nc1cccc(O)c1 | 11.2 | 1.22 | 1.02 | 3.02 | 1.17 | -0.23 | 2.78 | 2.48 | 1.91 | 3.52 | 6.08 | 3.51 | 3.33 | 4.23 | 9.09 | 2.43 | 4.74 | 4.43 | 1.33 | -5.88 |
| COC(=O)Nc1nc2cc(Oc3cccc(NC(=O)Nc4cc(C(F)(F)F)ccc4F)c3)ccc2[nH]1 | -6.76 | 0.37 | 7.39 | 9.03 | 41.7 | 34.8 | 69.3 | 32.1 | 68.6 | 2.28 | 12.6 | 5.16 | 19.8 | 0.82 | 24.6 | -1 | 0.13 | 4.08 | 41.3 | -0.41 |
| COc1cc(C=NNc2ncnc3c2cnn3-c2ccccc2)ccc1O | 2.62 | 24.9 | 77.9 | 40.3 | 84.9 | 40.1 | 88.5 | 50.5 | 88.7 | 32 | 82.1 | 43.3 | 86.6 | 23.4 | 73.7 | 2.44 | 6.69 | 11.6 | 71.5 | -1.48 |
| Cc1ccc(C(=O)NC2CCCCC2)cc1-c1ccc(C(=O)NCC2CC2)cc1 | -8.15 | 0.94 | -0.03 | 4.41 | 0.31 | 3.58 | 2.26 | 3.13 | 2.92 | 1.36 | -0.78 | 1.39 | 2.22 | 4.64 | 6.52 | 2.91 | 4.07 | 4.04 | 8.56 | 0.41 |
| COc1cc2ncn(-c3cc(OCc4ccccc4Cl)c(C(N)=O)s3)c2cc1OC | -7.5 | 1.52 | 21.7 | 6.52 | 31.1 | 4.21 | 32.3 | 5.23 | 28.2 | 3.9 | 27.1 | 4.62 | 32.7 | 3.59 | 32.2 | 1.53 | 5.8 | 1.8 | 21.1 | 0.24 |
| CCCN1CCC=C(c2ccc(Nc3nc(Nc4ccccc4C(N)=O)c4cc[nH]c4n3)c(C)c2)C1 | -5.41 | -0.02 | 5.11 | 2.87 | 7.11 | 1.17 | 5.02 | 3.91 | 8.95 | 1.37 | 12.1 | 1.82 | 7.55 | 5.84 | 16.4 | 76.2 | 82.1 | 10 | 13 | 8.88 |
| Fc1cccc(COc2ccc(Nc3ncnc4sc(-c5cccs5)cc34)cc2Cl)c1 | -8.25 | 0.56 | 1.97 | 1.28 | 3.54 | 1.53 | 2.68 | 0.76 | 2.11 | 1.08 | 0.93 | 1.7 | 3.31 | 1.23 | 6.44 | 0.25 | 0.57 | 1.27 | 5.37 | -4.04 |
| CCc1cccc(NC(=O)Nc2ccc(Oc3ccc4nc(NC(=O)OC)[nH]c4c3)cc2)c1 | 1.29 | 6.09 | 14.3 | 34 | 51.8 | 48.6 | 57.9 | 48.4 | 60.8 | 40.6 | 51.3 | 18.3 | 26.6 | 7.41 | 23.8 | 1.34 | 3.68 | 14.8 | 44.8 | 9.63 |
| c1cnn2ncc(-c3ccnc(Nc4ccc5c(c4)OCCO5)n3)c2c1 | 9.62 | 4.75 | 20.4 | 6.51 | 34.4 | 6.73 | 40.9 | 9.02 | 40.7 | 6.27 | 35.9 | 9.16 | 36 | 7.67 | 38.7 | 3.96 | 31.7 | 7.27 | 43.9 | -2.3 |
| Cc1nnc(-c2ccc(C)c(-c3ccc(C(=O)Nc4cccc(C#N)c4)cc3)c2)o1 | -7.37 | 2 | 4.21 | -0.02 | 3.51 | -0.06 | 2.91 | 3.04 | 4.21 | 1.53 | 2.58 | 1.18 | 3.76 | 3.64 | 5.81 | 3.61 | 2.36 | 4.17 | 6.56 | -4.6 |
| Cn1cc(C=C2C(=O)Nc3cccnc32)c2ccccc21 | 0.69 | 5.17 | 28.1 | 7.05 | 37.5 | 3.06 | 35.9 | 6.07 | 33.2 | 8.02 | 43.9 | 10.6 | 48.7 | 7.81 | 44.7 | 5.12 | 9.81 | 3.71 | 20.9 | -2.84 |
| CCn1c(-c2nonc2N)nc2cncc(C(=O)N3CCNCC3)c21 | 0.53 | -1.75 | 4.64 | 4.85 | 4.82 | -1.66 | -0.43 | 3.41 | 4.95 | 1.64 | 1.77 | 2.95 | 5.17 | 3.16 | 3.28 | 3.59 | 5.18 | 1.81 | 4.42 | -7.98 |
| Cc1cccc(-c2n[nH]cc2-c2ccc3ncccc3n2)n1 | -8.92 | 4.1 | 29.4 | 5.48 | 35.5 | 2.99 | 35.3 | 3.21 | 29.6 | -0.61 | 2.07 | 3.03 | 25.9 | 5.29 | 37.2 | 2.05 | 0.57 | 3.75 | 8 | -0.81 |
| CC1=C(C(=O)Nc2ccc3[nH]ncc3c2)C(c2ccc(F)cc2)NC(=O)N1 (stereo not given) | -1.9 | -0.56 | 4.16 | 1.62 | 1.78 | 1.52 | 3.88 | 2.07 | 3.37 | 0.1 | 2.66 | 1.48 | 5.27 | 3.51 | 8.74 | 0.35 | 3.89 | 2.2 | 19.7 | -2.41 |
| CNC(=O)c1cncc(/C=C/c2c(Cl)cccc2Cl)c1 | -7.96 | 3.46 | 33.3 | 9.69 | 47.2 | 6.02 | 42.2 | 8.15 | 41.9 | -0.11 | 4.22 | 12.5 | 54.5 | 8.37 | 40.5 | 6 | 9.12 | 7.46 | 35.7 | -6.04 |
| COc1cc2ncn(-c3cc(O[C@H](C)c4ccccc4Cl)c(C(N)=O)s3)c2cc1OC | 11.9 | 3.23 | 28.1 | 10.7 | 49.4 | 9.46 | 48.3 | 9.97 | 43.2 | 11.2 | 57.9 | 11.5 | 47.1 | 7.25 | 47.2 | 4.18 | 19 | 4.99 | 37.2 | -0.27 |
| NCc1ccc(-c2nc(-c3ccc(Cl)c(O)c3)c(-c3ccncc3)[nH]2)cc1 | 0.88 | 7.57 | 43.3 | 9.07 | 48.9 | 11.2 | 43.9 | 7.54 | 38.4 | 3.08 | 24.2 | 12.6 | 54.6 | 6.87 | 53.1 | -0.45 | 2.22 | 9.17 | 55.8 | -4.39 |
| CN(C)c1cc2c(Nc3ccc4nc(Cc5ccccc5)[nH]c4c3)ncnc2cn1 | -5.69 | 3 | 2.89 | 6.52 | 4.37 | 2.81 | 3.14 | 6.01 | 5.74 | 5.24 | 4.5 | 4.02 | 6.17 | 5.47 | 9.51 | 4.99 | 4.24 | 4.28 | 7.06 | -8.08 |
| CS(=O)(=O)Nc1ccc(N/C=C2\C(=O)Nc3ccccc32)cc1 | -8.06 | -0.28 | 3.16 | -0.26 | 10.9 | 1.98 | 16.4 | 1.09 | 11 | 0.68 | 18.3 | -0.43 | 12 | -0.3 | 11 | -2.22 | 5.88 | 0.2 | 8.69 | 2.95 |

Reference: ChEMBL document CHEMBL1961873, “Compounds: GSK PKIS; Assays: Nanosyn kinase panel” (2012)
